Screening data from PubChem BioAssay.
The full list was thinned out, with hits kept by preference.
ERK EGF inh: qHTS Assay for Inhibitors of the ERK Signaling Pathway using a Homogeneous Screening Assay; Stimulation with EGF. HEK293-V1b, EGF-stimulated phospho-ERK AlphaScreen. Potency, µM (doses to about 11.5 µM), for inactives: at the highest dose activity change, negative = inhibition, usual class: inhibitors. hit rate 0.41% among 130,000. AID 1454, 2008; active means well fitted inhibition curve with a large enough effect;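 further: plate controls were stimulated vehicle wells for no effect and unstimulated vehicle basal for full effect; nearly all actives have a fitted effect of over 55% in size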
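V1b-HEK293, 1% FBS o/n; cpd 30 min 37C; EGF 25 nM final, 5 min; lyse 10 min; AlphaScreen beads 5 h RT. Normalized DMSO basal vs EGF max; Hill AC50.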
Starred values were filed as active, the others as inactive; [ ] = remark or other dose. Potency means the concentration at half of the fitted maximal effect.

SMILES	ERK EGF inh
CCN1C(=O)/C(=C2\Sc3ccccc3N2CC)OC1=S	13%
CN(C)S(=O)(=O)c1ccc(-c2csc(N/N=C/c3ccco3)n2)cc1	20µM*
C=Cc1c(C)/c2[n-]/c1=C\c1[n-]c(c(CC)c1C)/C=c1\[n-]c3c(c1C)C(=O)C(C(=O)[O-])C=3c1[n-]c(c(C)c1CCC(=O)[O-])\C=2.[Cu].[Na+].[Na+] (configuration not stated)	11%
CCOC(=O)c1cccc(NC(=O)/C=C/c2ccc([N+](=O)[O-])cc2)c1	32µM*
COC(=O)[C@H]1CC2(CC=C(C)C)C(=O)[C@@](CC=C(C)C)(C(=O)C(C(=O)c3ccccc3)=C2OC)C1(C)C (tested in a mixture with another compound)	-9%
O=S(=O)(CCc1ccccc1)c1nnnn1-c1ccccc1	1%
O=S(=O)(Nc1cccc(-c2nc3cccnc3s2)c1)c1ccc2c(c1)CCCC2	-10%
Cn1cccc1/C=N/N1CCN(Cc2cccc3ccccc23)CC1	18µM*
CC(C)(N=NC(C)(C)C(=N)N)C(=N)N	-5%
O=C(Nc1ccc(CN2CCOCC2)cc1)c1ccc(-c2ccc(Cl)cc2Cl)o1	25µM*
C=CCN1C(=O)/C(=C\c2cc(Br)c(OCc3ccccn3)c(OC)c2)SC1=S	0%
CNCCCCc1cnc(C)c2[nH]c3ccccc3c12	-4%
C=CCN1C(=O)S/C(=C\c2ccc3c(c2)n(C)c(=O)n3C)C1=O	-1%
CCCCN1C(=O)c2ccc(C(=O)Nc3ccc(C)c(S(=O)(=O)N(C)C)c3)cc2C1=O	25µM*
COc1ccc(C(=O)/C=C/c2ccccc2)cc1	2%
CC(C)[C@@H](CC(=O)N[C@@H]1CCNC[C@H]1C(=O)N[C@H](CC(=O)N[C@@H](CCC(=O)O)CC(=O)O)Cc1c[nH]c2ccccc12)NC(=O)C[C@H](Cc1ccccc1)NC(=O)[C@@H]1CCCC[C@H]1N	-10%
CN(C)c1ccc(C(=O)Nc2nc3c(s2)CCCC3)cc1	22µM*
COCCOc1ccc(C(F)(F)F)cc1NC(=O)c1ccccc1	-3%
O=C(c1ccc(CSc2nc3ccncc3[nH]2)cc1)N1CCN(c2cccc(Cl)c2)CC1	18µM*
COc1cc2oc(-c3ccccc3)cc(=O)c2cc1OC	6%
CCC(=C(CC)c1ccc(O)cc1)c1ccc(O)cc1	12%[25.7 µM]
CCCC1(C(=O)OC)C=C2C(=C(C)C(=O)C2C)CN1 (configuration not stated)	7%
COc1ccc(C2Oc3cc(OC)cc(OC)c3CC2O)cc1 (configuration not stated)	16%
Cn1c(CNC2CCCCC2)nc2ccccc21	-7%
COc1cccc([C@@H]2Oc3ccc(Br)cc3C[C@H]2OC(=O)NS(=O)(=O)c2ccc(C)cc2)c1	-5%
SMILES	ERK EGF inh
COc1ccc(Oc2ncc3nc(CCc4ccccc4)c(=O)n(C4CC4)c3n2)cc1	8%
Oc1c(CN2CCOCC2)cc2c(c1-c1c(O)c(CN3CCOCC3)cc3c1CCCC3)CCCC2	-15%
N.N.O=C(O)C1(C(=O)O)CCC1.[Pt]	-13%
Cc1nc(NCc2ccccc2)c2nc(-c3ccccc3)n(CCN(C)C)c2n1	-3%
C=CC[C@@](C(C)=O)(C(=O)OC)C(NC(=O)OC)c1ccccc1 (some centres not stated)	-2%
CC1(C)Cc2c(c(N3CCOCC3)nc3sc(-c4ccc(C(=O)O)o4)c(N)c23)CO1	5%
NCCCC(O)(P(=O)(O)O)P(=O)(O)O	-4%
CCCCC/C=C\C/C=C\C/C=C\CCCCC(=O)NC(C)C(=O)O (configuration not stated)	-1%
NCC1O[C@@H](OC2C(N)C[C@H](N)[C@@H](O[C@H]3OC(CO)C(O)C(N)C3O)C2O)C(O)C(O)C1O (some centres not stated)	23%
COc1ccc(-c2cc(C(F)F)n3ncc(C(=O)Nc4cc(C)on4)c3n2)cc1	28µM*
CN1Cc2c(N3CCOCC3)nc3sc(C(=O)c4ccc(Br)cc4)c(N)c3c2CC1(C)C	35µM*
CCOc1ccc(C(=O)NC2=NCCS2)cc1	-2%
CSc1cc2c(cc1C(F)(F)F)N(C(=O)Nc1cccnc1)CC2	4%
CCc1c2c(nc3cccc(OC)c13)OC(CC)C2 (configuration not stated)	-2%
COC(=O)[C@H](Cc1ccccc1)NC(=O)O[C@@H]1C(=O)c2ccc(OC)cc2O[C@H]1c1ccc2c(c1)OCO2	-10%
CN1C(=O)/C(=C/C=C2/CCCN2C)N(C)C1=S	-2%
COc1cc(/C=C\c2ccc(OC)cc2OC)cc(OC)c1	-29%
CCC(C)(C)c1ccc(OCCCC[n+]2cccc(C)c2C)c(C(C)(C)CC)c1	32µM*
O=[N+]([O-])c1ccc(N/N=C2\CC3CC=CC23)cc1 (configuration not stated)	-13%
CCCC/C=C/C(NC(=O)c1ccco1)c1ccccc1 (configuration not stated)	0%
CN(C)c1cccc2c1C(=O)c1ccccc1C2=O	13µM*
O=C(Nc1cccc(Br)c1)c1ccc(OC2CSC2)cc1	25µM*
NNC(=O)c1cc(-c2cccs2)nc2ccccc12	7%[57.5 µM]
Cc1cnc(CNc2ncnc3ccc(-c4ccccc4C#N)cc23)cn1	20%
CN(C)S(=O)(=O)c1ccc(C(=O)NCC(=O)N/N=C/c2ccco2)cc1	-4%
SMILES	ERK EGF inh
CC(/C=C/c1ccccc1)=N/NC(=O)C(O)c1ccccc1 (configuration not stated)	6%
C=C1C[C@]23CC[C@H]4C(CO)(CO)C[C@@H](O)C[C@@]4(C)[C@@H]2CC[C@H]1C3	-14%
CC(=O)Oc1cc(-c2coc3cc(OC(C)=O)c(OC(C)=O)c(OC(C)=O)c3c2=O)cc(OC(C)=O)c1OC(C)=O	8%
COc1ccc(NC(=O)CNC(=O)c2ccc([N+](=O)[O-])cc2)cc1	5%
Cn1cccc1C(=O)N1CCC2(CC1)CN(C(=O)Nc1cccc(C#N)c1)C2	1%
COCCNc1nc(C)nc2c1nc(-c1ccccc1)n2CCCN1CCCCC1C (configuration not stated)	12%
CCN(CC)C(=O)c1cccc2c1C(=O)c1ccccc1-2	1%
CC(C)N1C(=O)S/C(=C/c2ccccc2OCc2ccc(C(=O)O)cc2)C1=O	-2%
COC(=O)c1c(NC(=O)c2ccc(OC(C)C)cc2)sc2c1CC(C)(C)NC2(C)C	28µM*
CCN1C(=C(C#N)C#N)C=Cc2ccccc21	-5%
CC(C)(C)OC(=O)NCCCC1=CC2=CC(=O)C(C)(OC(=O)c3cnc4ccccc4n3)C(=O)C2=CO1 (configuration not stated)	-3%
CC(=O)Nc1ccc(Nc2ccc3c4c(cc(=O)n3C)-c3ccccc3C(=O)c24)cc1	8%
NCCC[C@@H](CC(=O)N[C@@H]1CCCC[C@H]1C(=O)N[C@H](CC(=O)N[C@@H](CCC(=O)O)CC(=O)O)Cc1ccccc1)NC(=O)C[C@H](Cc1c[nH]c2ccccc12)NC(=O)[C@@H]1CCCC[C@H]1N	0%
CCN(CC)CCC[C@H](C)Nc1c2ccc(Cl)cc2nc2ccc(OC)cc12	-4%[25.7 µM]
Nc1c2ccccc2nc2ccccc12	10%
